The full list was thinned out, with hits kept by preference.
Lassa entry inh = blocks Lassa virus binding to or entry into cells | Lassa virus pseudotype entry inhibition, cell reporter | Potency, µM (doses to about 37.9 µM), for the others: at the top dose activity change, negative = inhibition, usual class: inhibitors | 300,000 compounds, 1.2% hits | AID 540256; calls by dose curve; tested in HEK293 cells; also: potency is read from the fitted curve at half-maximal effect; % is scaled to controls: 0 for no effect and ±100 for the full control effect; nearly all actives have a fitted effect of over 50% in size
Shiga inhibitor = Shiga toxin inhibition; AID 2315; inhibition, % at 38.7 µM; 290,000 compounds, 9.2% hits; Vero cells, Shiga toxin protein synthesis inhibition reporter; in the data active = inhibition mostly above about 28%, no sharp cut-off; inactive = mostly below about 43%; also: 0% is about no effect
Marburg entry inh = inhibitors of Marburg virus binding or cell entry. Marburg virus pseudotyped entry inhibition, cell reporter. Potency, µM (highest dose often 37.8 µM), for inactives: top-dose activity change, negative = inhibition, most hits filed as inhibitors. 300,000 compounds, 1.8% hits. AID 540276; calls by dose curve; tested in HEK293 cells; also: potency is read from the fitted curve at half-maximal effect; % is scaled to controls: 0 for no effect and ±100 for the full control effect
AMA1-RON2 inh = inhibitors of Plasmodium falciparum AMA1-RON2 interaction. AlphaScreen AMA1-biotinylated RON2 peptide binding. Potency, µM (titrated, usually from 58.2 µM), for the others: at the highest dose activity change, negative = inhibition, hits mostly inhibitors. 360,000 compounds, 0.2% hits; active = well fitted inhibition curve with a large enough effect; inconclusive = small, poorly fitted or top-dose-only effect; inactive = no such curve, though single readings can be large or run the other way;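 also: potency is read from the fitted curve at half-maximal effect; 0% = vehicle wells and -100% = peptide control; nearly all actives have a fitted effect of over 45% in size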
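AMA1 (3D7) with his tag at 25 nM final met compounds first, then biotinylated RON2 peptide at 25 nM; detection used donor plus acceptor beads, 10 µg/mL apiece, read by AlphaScreen after 30 min at room temperature.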
Cycloheximide cs = counter-screen for Shiga toxin inhibitors: cycloheximide protein synthesis inhibition | cell reporter, cycloheximide protein synthesis inhibition counterscreen | max response, % | 300,000 compounds, 12% hits | AID 2314; in the data active = max response mostly above about 13%, no sharp cut-off; inactive = mostly below about 14%; also: read at 38.3 µM for the half of the compounds with a filed dose; 0% is about no effect
An asterisk follows results filed as active; [ ] = another dose, or the depositor's remark.

Results for O=C(Nc1nnc(N2CCCCCC2)s1)Nc1ccccc1C(F)(F)F ?
Marburg entry inh: 0.3%[46.1 µM]

Results for CCOC(=O)c1c(C)[nH]c(C)c1S(=O)(=O)N1CCC(C(=O)Nc2cc(Cl)ccc2OC)CC1 ?
Lassa entry inh: -15.4%[46.1 µM]

How did COc1cc(SC)ccc1C(=O)OCC(=O)NC(=O)NC(C)C do in these assays?
Lassa entry inh: 4.2%[46.1 µM]; Shiga inhibitor: -7.3; Marburg entry inh: -1.4%[46.1 µM]; AMA1-RON2 inh: -0.1%; Cycloheximide cs: 17.1*

What do the screens show for `N/C(=N\OC(=O)CCCc1ccccc1)c1ccccc1Cl`?
Lassa entry inh: 11.5%[46.1 µM]; Shiga inhibitor: 48.1; Marburg entry inh: inconclusive; AMA1-RON2 inh: 83.1%; Cycloheximide cs: 32.7*

What do the screens show for `Cc1c(Cl)cccc1NC(=O)Nc1c[nH]c(=O)[nH]c1=O`?
Lassa entry inh: 24.8%[46.1 µM]

What do the screens show for `COc1ccc(C(=O)Cc2ccc3c(c2)OCO3)c(O)c1`?
Lassa entry inh: inconclusive; Shiga inhibitor: active; Marburg entry inh: inconclusive; AMA1-RON2 inh: 2.5%; Cycloheximide cs: 101.1*

What do the screens show for `CCCCC(=O)N1CCN(c2nc3ccc(OCC)cc3s2)CC1`?
Shiga inhibitor: -1.8; AMA1-RON2 inh: -1.5%; Cycloheximide cs: 12.9

Results for O=C(/C=C/c1ccccc1Cl)N1CCN(c2ncccn2)CC1 ?
Lassa entry inh: -11.8%; Shiga inhibitor: 10.0; Marburg entry inh: -0.1%; AMA1-RON2 inh: 13.4%; Cycloheximide cs: -1.4

What do the screens show for `CN(c1cc2c(c3c1ccn3C)C1CCC2C1)C1CCCCC1` (stereo not given)?
Marburg entry inh: inconclusive; AMA1-RON2 inh: 15.8µM*

How did COc1cc(NC(=O)c2ccccc2)ccc1NC(=O)c1cc2ccccc2o1 do in these assays?
Lassa entry inh: 9.9%[46.1 µM]; Shiga inhibitor: 0.6; Marburg entry inh: inconclusive; AMA1-RON2 inh: -2.7%; Cycloheximide cs: 2.9

Results for COc1ccc(CCN2CC(C(=O)N(C)Cc3ccc(C)o3)CCC2=O)cc1 (stereo not given) ?
Lassa entry inh: inconclusive; Shiga inhibitor: 74.1*; Marburg entry inh: inconclusive; AMA1-RON2 inh: -0.1%; Cycloheximide cs: 38.4*

How did COc1cccc(CN2CCC2(C)C(=O)Nc2cccc(Oc3ccccc3)c2)c1OC (stereo not given) do in these assays?
AMA1-RON2 inh: -2.3%

What do the screens show for `Cc1ccc(NS(=O)(=O)c2cc(-c3n[nH]c(=O)c4ccccc34)ccc2C)cc1`?
Lassa entry inh: inconclusive; Shiga inhibitor: -13.7; Marburg entry inh: 5.01µM*; AMA1-RON2 inh: 4.2%; Cycloheximide cs: -1.5

What do the screens show for `O=Cc1sc(Nc2ccccc2)nc1Cl`?
Shiga inhibitor: 24.8; AMA1-RON2 inh: 14.4%; Cycloheximide cs: 18.4*

What do the screens show for `O=C(CC1N=C2c3ccccc3N=C(SCc3ccccc3Cl)N2C1=O)NCc1cccs1` (stereo not given)?
Lassa entry inh: -8.4%[46.1 µM]

What do the screens show for `CC(C)(C)[C@@H]1COC(=O)[C@H](Cc2ccc(F)cc2)CC/C=C\C[C@@H](CC(=O)N(CCO)Cc2ccccc2)C(=O)N1`?
AMA1-RON2 inh: -3.6%

What do the screens show for `COc1ccc(CNc2ccc([N+](=O)[O-])cn2)cc1`?
Lassa entry inh: inconclusive; Shiga inhibitor: 59.1*; Marburg entry inh: inconclusive; AMA1-RON2 inh: 9.5%; Cycloheximide cs: 28.0*

Results for CCCOP(=O)(O)c1c([N+](=O)[O-])cc(C(F)(F)F)cc1[N+](=O)[O-] (tested in a mixture with another compound) ?
Lassa entry inh: 29.5%; Shiga inhibitor: 42.0; Marburg entry inh: 8.9%; AMA1-RON2 inh: 1.4%; Cycloheximide cs: 14.3*

Results for O=C1C=CC(=O)N1CCNc1ncc(C(F)(F)F)cc1Cl ?
Lassa entry inh: inconclusive; Shiga inhibitor: -9.3; Marburg entry inh: inconclusive; AMA1-RON2 inh: -3.6%; Cycloheximide cs: -1.8

How did CCN(CC)CCN(Cc1cc2ccc(C)c(C)c2[nH]c1=O)C(=S)NCc1ccco1 do in these assays?
Lassa entry inh: 5.62µM*; Shiga inhibitor: 7.2; Marburg entry inh: inconclusive; AMA1-RON2 inh: 1.6%; Cycloheximide cs: -1.5

How did CN(C)CCCN(C(=O)c1sc2ccccc2c1Cl)c1nc2ccc(F)cc2s1 do in these assays?
Lassa entry inh: inconclusive; Shiga inhibitor: 78.6*; Marburg entry inh: inconclusive; AMA1-RON2 inh: inconclusive; Cycloheximide cs: 37.1*

Results for CNC(=O)c1cccc(C#Cc2cncnc2Nc2ccc(OCc3cccc(F)c3)c(Cl)c2)c1 ?
Lassa entry inh: 0.791µM*

How did Cc1ccc(C(C(=O)NCc2ccccc2)N(Cc2cccs2)C(=O)c2ccc3c(c2)OCCO3)cc1 (stereo not given) do in these assays?
Lassa entry inh: 6.51µM*; Shiga inhibitor: -6.6; Marburg entry inh: 6.51µM*; AMA1-RON2 inh: -6.5%; Cycloheximide cs: -3.1

Results for O=C1COc2ccc(C(=O)COc3ccc(Cl)cc3Br)cc2N1 ?
Lassa entry inh: -4.6%; Marburg entry inh: inconclusive; AMA1-RON2 inh: 13.6%

How did Cc1nc(-c2ccc(Cl)cc2)sc1CCNC(=O)C(=O)Nc1ccccc1C#N do in these assays?
Lassa entry inh: 1.2%[46.1 µM]

Results for COC(=O)c1ccccc1S(=O)(=O)N1CCC(C(=O)OCc2ccc([N+](=O)[O-])cc2)CC1 ?
Lassa entry inh: inconclusive; Marburg entry inh: inconclusive; AMA1-RON2 inh: -14.2%

What do the screens show for `c1coc(-c2nc3ccccc3s2)c1`?
Lassa entry inh: 19.4%[46.1 µM]; Marburg entry inh: inconclusive; AMA1-RON2 inh: -8.0%

What do the screens show for `CCc1ccc(S(=O)(=O)c2nnn3c2nc(N2CCOCC2)c2sccc23)cc1`?
Lassa entry inh: 26.9%[46.1 µM]

How did O=C(CSc1nnc(-c2ccc(F)cc2)o1)N1CCCC1 do in these assays?
Shiga inhibitor: 33.6; Marburg entry inh: 26.3%[46.1 µM]; AMA1-RON2 inh: 8.7%; Cycloheximide cs: 16.4*

What do the screens show for `CCCCOC(=O)c1ccc(NC(C)=O)cc1`?
Lassa entry inh: 4.8%; Shiga inhibitor: 51.9*; Marburg entry inh: inconclusive; AMA1-RON2 inh: 21.7%; Cycloheximide cs: 13.4

How did CCc1sc(C(=O)Nc2ccc3nc(C)sc3c2)cc1C do in these assays?
Lassa entry inh: -15.1%; Marburg entry inh: 7.8%; AMA1-RON2 inh: 6.9%

Results for CO[C@@H]1CN(C)C(=O)c2ccc(NC(=O)C3CCCC3)cc2OC[C@@H](C)N(Cc2ccc(F)cc2)C[C@H]1C ?
AMA1-RON2 inh: 2.0%

What do the screens show for `CCC(=NCCc1ccccc1)c1c(O)[nH]c(=O)[nH]c1=O`?
Lassa entry inh: 0.3%; Shiga inhibitor: -4.1; Marburg entry inh: 0.4%; AMA1-RON2 inh: -14.1%; Cycloheximide cs: 1.1

What do the screens show for `Cc1nc(C(=O)N2CCc3c([nH]c4ccccc34)C2c2ccccn2)cs1` (stereo not given)?
Lassa entry inh: -29.5%[46.1 µM]; Shiga inhibitor: 79.9*; Marburg entry inh: -29.7%[46.1 µM]; AMA1-RON2 inh: 4.1%; Cycloheximide cs: 5.1

Source: PubChem (National Center for Advancing Translational Sciences (NCATS))
